# EWS-Fli block: EWS/Fli-driven NR0B1 reporter inhibitors, primary screen, A673 cells, NR0B1 luciferase, luminescence, MLPCN library; 0.67% of 350,000 active; viability-normalised; inhibition, % at 12.6 µM;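 active means mean inhibition of at least 50% after viability correction, with every replicate also passing that limit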;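 further: firefly luciferase signal divided by Alamar Blue viability fluorescence both relative to DMSO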
# PAX8 inh HTS: inhibitors of PAX8-driven TPO luciferase reporter, primary screen, RMG-I cells, single concentration; 1.2% of 360,000 active; SteadyGlo, 24 h; inhibition, % at 12.6 µM;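 active means mean replicate inhibition at least 60% with every replicate also reaching 60%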;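 further: luciferase light reporting Pax8 driven TPO promoter activity; plate controls were median of neutral control wells for no effect and mitoxantrone controls for full effect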
# TROY signal inh: inhibitors of TROY-driven NF-kB signaling, primary screen, Q293 LMP1-TROYcd cells, NF-kB luciferase, uHTS; Q293 LMP1-TROYcd NF-kB luciferase reporter, 4 h; inhibition, % at 10 µM; 0.98% of 360,000 active; AID 1347056, 2019;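 active means compounds whose plate-normalised and pattern-corrected inhibition of the luciferase reporter signal at the single screening dose is 50% or more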
# LGR2 antag: inhibitors of bursicon-induced LGR2 CRE-luciferase signal, primary screen, cell-based, HEK293, CRE-luciferase reporter, bursicon stimulation; Drosophila bursicon receptor LGR2 (rickets); bursicon-stimulated, 4 h; inhibition, % at 9.99 µM; 0.35% of 380,000 active; AID 720647, 2013;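 active means drop in luminescence signal, shown as inhibition above about 50% in the replicate tests, limit read from the data, passing the limit was not always enough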;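 further: agonist challenge used bursicon conditioned medium at about half maximal strength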
# TWEAK-Fn14 inh: inhibitors of TWEAK-Fn14 signaling, primary screen, luciferase reporter cells, uHTS. TWEAK-stimulated Fn14 reporter cells, luciferase luminescence, 8 h. inhibition, % at 10 µM. 2% of 360,000 active; in the data active means inhibition above about 50%
# * = called active by the depositor; ? = inconclusive; / = not tested or not shown. Only some compounds are listed: those with a hit (about 2.8% of all), similar ones and a draw of the others.
SMILES,EWS-Fli block,PAX8 inh HTS,TROY signal inh,LGR2 antag,TWEAK-Fn14 inh
CCN1[C@@H]2c3ccc(C4=CCCCC4)c(=O)n3C[C@H]1[C@H](CO)[C@H]2C(=O)N1CCc2ccccc2C1,-5.5,/,/,7.4,/
O=C(NCC(F)(F)F)[C@@H]1[C@@H](CO)[C@@H]2Cn3c(cccc3=O)[C@H]1N2CC1CCOCC1,-6.1,-4.7,/,9.9,/
COc1cccc(NC(=O)C(NCCc2ccc(S(N)(=O)=O)cc2)c2ccccc2)c1 (stereo unspecified),11.1,74.4*,-36.6,16.0,-0.2
O=C(NCCc1ccccc1)c1ccc2nccnc2c1,35.0,-2.6,56.6*,68.5*,93.4*
C[C@@H]1CN([C@H](C)CO)S(=O)(=O)c2ccc(-c3cncnc3)cc2O[C@@H]1CN(C)C,-5.3,/,/,-1.2,/
COC(=O)c1c(C)[nH]c(C(=O)/C=C/c2ccccc2Cl)c1C,-33.4,-90.2,-18.8,-60.1,89.5*
O=C(NCc1ccc2c(c1)OCO2)c1cccc(F)c1,/,/,/,/,81.8*
COc1cc(OC)nc(-n2ncc(Br)c(Br)c2=O)n1,48.1,108.0*,62.6*,103.4*,103.2*
O=[N+]([O-])c1ccc(NC(=S)NCCc2ccc(Cl)cc2)cc1,/,/,57.0*,/,59.9*
Cc1ccc(C(=O)Oc2coc(CSc3nnc(NC(=O)C4CC4)s3)cc2=O)cc1C,/,-1.7,82.5*,7.9,44.4
O=C(Oc1ccc2c(-c3ccccc3)cc(=O)oc2c1)C1CCCCC1,/,/,-20.3,/,10.7
COc1ccccc1Cn1c(=O)c2ccccc2n2c(Sc3ncnc4sccc34)nnc12,/,19.4,46.7,/,88.5*
COc1cc(OC)c(OC)cc1/C=C/C(=O)c1ccc(NS(=O)(=O)c2ccc(C)cc2)cc1,/,27.6,35.7,25.2,61.5*
Cc1ccc(-c2ccc3c(c2)O[C@H](CN(C)Cc2cccnc2)[C@@H](C)CN([C@H](C)CO)S3(=O)=O)cc1,62.6*,/,/,13.0,/
COc1cc(C(=O)Nc2ccc3c(c2)OCO3)ccc1-n1cnnn1,/,/,-2.9,/,5.0
C[C@H](CO)N1C[C@H](C)[C@@H](CN(C)C(=O)Nc2ccc(C(F)(F)F)cc2)OCCCC[C@H](C)Oc2ccc(NC(=O)Nc3ccc(C(F)(F)F)cc3)cc2C1=O,4.3,48.5,/,-1.0,/
O=C(N[C@@H]1C=C[C@H](CC(=O)N2CCN(c3ccccc3)CC2)O[C@@H]1CO)c1ccncc1,4.3,-17.3,/,-2.8,/
C[C@@H]1CN([C@@H](C)CO)S(=O)(=O)c2ccc(-c3ccccc3)cc2O[C@@H]1CN(C)Cc1ccncc1,-4.0,/,/,7.8,/
O=S(=O)(Nc1cc(Sc2cccc3cccnc23)c(O)c2ccccc12)c1ccc(F)cc1,12.3,102.1*,/,/,/
COc1ccc(-c2nn(CCC(=O)O)cc2/C=C/C(=O)O)cc1[N+](=O)[O-],-3.3,8.7,64.8*,-4.2,-3.3
CN(C)S(=O)(=O)c1ccc(C(=O)Nc2nc(-c3cccs3)cs2)cc1,-1.5,19.6,54.7*,-15.7,55.9*
COc1ccc(-c2nn(-c3ccccc3)cc2/C=C(\C#N)C(N)=O)cc1[N+](=O)[O-],-9.3,5.7,-1.1,19.8,8.4
CCOc1ccc(/C=C2\SC(=O)N(CCNC(=O)C3COc4ccccc4O3)C2=O)cc1OC (stereo unspecified),/,/,51.3*,17.7,40.3
C[C@@H]1CCCCO[C@H](CN(C)Cc2ccc(Cl)c(Cl)c2)[C@H](C)CN([C@@H](C)CO)C(=O)c2cc(NS(=O)(=O)c3ccc(Cl)cc3)ccc2O1,5.1,95.4*,/,-7.0,/
COc1ccc2c3c([nH]c2c1)[C@H](CO)N(C(=O)C1CC1)CC31CCN(Cc2cccc(F)c2)CC1,35.9,68.7*,/,4.2,/
SMILES,EWS-Fli block,PAX8 inh HTS,TROY signal inh,LGR2 antag,TWEAK-Fn14 inh
Cc1noc(C)c1S(=O)(=O)N(C)C[C@@H]1Oc2ccc(NS(=O)(=O)c3ccc(F)cc3)cc2CC(=O)N([C@@H](C)CO)C[C@H]1C,-7.0,/,/,-5.4,/
CCCCCCc1cc2cc(S(=O)(=O)c3ccc(F)c(Cl)c3)c(=O)oc2cc1O,/,13.4,58.1*,14.9,53.8*
COc1ccc(S(=O)(=O)Nc2ccc3c(c2)C(=O)N([C@H](C)CO)C[C@H](C)[C@@H](CN(C)Cc2ccc(C(F)(F)F)cc2)OCCCC[C@@H](C)O3)cc1,5.0,28.7,/,18.1,/
Cc1ccc(S(=O)(=O)Nc2ccc3c(c2)C(=O)N([C@@H](C)CO)C[C@H](C)[C@H](CN(C)C(=O)Nc2ccc4c(c2)OCO4)O3)cc1,-0.2,-14.5,/,-21.3,/
COc1cc(OC)cc(C(=O)N2CCC(N3CCN(c4ccccc4OC)CC3)CC2)c1,6.0,5.2,52.1*,2.0,52.9*
ON=C1c2cc(OCCN3CCCCC3)ccc2-c2ccc(OCCN3CCCCC3)cc21,/,/,15.2,/,-4.5
CCOC(=O)C1CCN(CC(=O)Nc2c(C(=O)OC)[nH]c3ccc(Cl)cc23)CC1,/,/,47.5,/,64.0*
CN(C)C(=O)[C@@H]1[C@@H](CO)[C@@H]2Cn3c(ccc(-c4ccccc4F)c3=O)[C@H]1N2C(=O)c1cccnc1,-0.1,-3.2,/,0.2,/
C[C@H]1CN([C@@H](C)CO)C(=O)c2cccc(NC(=O)c3ccc(-c4nccs4)cc3)c2O[C@H]1CN(C)Cc1ccc(-c2ccccc2)cc1,13.2,62.7*,/,14.7,/
O=C(NC[C@H]1[C@@H](c2ccccc2)[C@H](CO)N1C(=O)C1CC1)NC1CCCC1,5.1,-3.1,/,11.0,/
CCC(=O)Nc1ccc2c(c1)OC[C@@H](C)N(C(=O)CC1CC1)C[C@@H](C)[C@@H](OC)CN(C)C2=O,1.1,/,/,12.0,/
COCC(C)NC(=O)CCS(=O)(=O)c1nc(-c2ccc(OC)cc2)cc(C(F)(F)F)n1 (stereo unspecified),/,/,46.3,/,85.7*
Cc1cc(C(=O)COc2ccc(C#N)cc2)c(C)n1-c1ccc2c(c1)OCO2,11.9,5.6,0.7,-9.2,88.6*
Nc1nc2ccccc2n1C(=O)c1ccccc1,61.0*,6.3,35.4,32.6,77.9*
C=CCN1C(=O)[C@]2(O[C@H](CCn3cc(CCO)nn3)[C@@H]([Si](C)(C)c3ccc(OC)cc3)[C@@H]2C)c2cc(N3C(=O)c4cccc5cccc3c45)ccc21,35.7,97.4*,/,/,/
Cc1ccc([N+](=O)[O-])cc1S(=O)(=O)Nc1cccc(S(=O)(=O)Nc2ccccc2C(=O)O)c1,7.3,-12.4,-7.5,/,3.7
COc1ccc(C(NC(=O)C(C)C)c2ccc3cccnc3c2O)cc1 (stereo unspecified),31.7,?,3.9,11.0,22.1

# From PubChem BioAssay
